Measured values: PubChem BioAssay AID1159580 (chemical genetic matrix, 2015)
Out of some 5,500 compounds screened, about 2,000 (36%) were called active. About 18% were inconclusive and are not listed. Rule as the data show it: active = normalized growth mostly below about 0.91 (no sharp cut-off); inconclusive = no clear call, values can overlap the other calls; inactive = mostly above about 0.92. Some of the results follow.

Experiment: chemical genetic growth profiling, strain panel (AID 1159580);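 also: tested at 20 µM; growth read once vehicle control cultures reached saturation at 30 °C; 1 = growth at the plate median or of vehicle wells; lower values mean less growth of the strain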
Settings: S. cerevisiae deletion strains, growth OD
[1] = locus YJL095W, strain BCK1, active compounds read low

Measured: normalized growth

C[C@]12C=CC(=O)C=C1CCC1C2[C@@H](O)C[C@@]2(C)C1CC[C@]2(O)C(=O)COC(=O)CCC(=O)O (stereo partly specified)
inactive: locus YHR030C, strain SLT2, active compounds read low 0.969 | locus YHR079C, strain IRE1, active compounds read low 0.968 | [1] 1 | locus YJR066W, strain TOR1, active compounds read low 0.931 | locus YLR113W, strain HOG1, active compounds read low 1 | locus YNL183C, strain NPR1, active compounds read low 0.931 | locus YOR231W, strain MKK1, active compounds read low 0.979 | locus YPL256C, strain CLN2, active compounds read low 0.963

CC(C1OC(C)(C)C(O)C1O)[C@@H]1CC[C@]2(C)C3=CCC4C(C)(C)C(=O)CC[C@]4(C)C3CC[C@@]12C (stereo partly specified)
inactive: locus YAL013W, strain DEP1, active compounds read low 0.979 | locus YAL021C, strain ccr4, active compounds read low 1.02 | locus YAL026C, strain drs2, active compounds read low 0.987 | locus YAL030W, strain snc1, active compounds read low 1 | locus YBL061C, strain skt5, active compounds read low 0.978 | locus YBR009C, strain hhf1, active compounds read low 0.946 | locus YBR021W, strain FUR4, active compounds read low 1.06 | locus YBR023C, strain chs3, active compounds read low 0.985 | locus YBR171W, strain sec66, active compounds read low 0.985 | locus YBR229C, strain ROT2, active compounds read low 1.02 | locus YBR231C, strain swc5, active compounds read low 0.971 | locus YBR279W, strain paf1, active compounds read low 0.995 | locus YCL011C, strain gbp2, active compounds read low 0.981 | locus YCL016C, strain dcc1, active compounds read low 0.989 | locus YCL029C, strain bik1, active compounds read low 1.01 | locus YCL061C, strain MRC1, active compounds read low 0.995 | locus YCL069W, strain vba3, active compounds read low 0.994 | locus YCR088W, strain abp1, active compounds read low 1 | locus YDL005C, strain med2, active compounds read low 0.968 | locus YDL035C, strain GPR1, active compounds read low 0.931 | locus YDL040C, strain nat1, active compounds read low 0.976 | locus YDL074C, strain BRE1, active compounds read low 0.845 | locus YDL101C, strain DUN1, active compounds read low 0.989 | locus YDL134C, strain PPH21, active compounds read low 0.951 | locus YDL192W, strain arf1, active compounds read low 0.983 | locus YDR001C, strain nth1, active compounds read low 0.999 | locus YDR069C, strain doa4, active compounds read low 0.985 | locus YDR101C, strain arx1, active compounds read low 0.973 | locus YDR137W, strain rgp1, active compounds read low 1.02 | locus YDR159W, strain sac3, active compounds read low 0.898 | locus YDR162C, strain NBP2, active compounds read low 0.958 | locus YDR195W, strain ref2 1.05 | locus YDR297W, strain sur2, active compounds read low 0.981 | locus YDR318W, strain mcm21, active compounds read low 1 | locus YDR334W, strain swr1, active compounds read low 0.987 | locus YDR335W, strain msn5, active compounds read low 0.999 | locus YDR388W, active compounds read low 1.03 | locus YDR392W, strain spt3, active compounds read low 0.838 | locus YDR502C, strain sam2, active compounds read low 0.989 | locus YEL003W, strain gim4, active compounds read low 0.937 | locus YEL037C, strain rad23, active compounds read low 0.983 | locus YEL061C, strain CIN8 (second series), active compounds read low 0.99 | locus YER015W, strain faa2, active compounds read low 0.992 | locus YER016W, strain bim1, active compounds read low 0.99 | locus YER110C, active compounds read low 1.03 | locus YER111C, strain swi4, active compounds read low 0.999 | locus YER155C, strain BEM2 (second series), active compounds read low 0.924 | locus YER155C, strain BEM2, active compounds read low 1.07 | locus YER167W, strain BCK2, active compounds read low 1.01 | locus YFR010W, strain ubp6, active compounds read low 0.973 | locus YGL078C, strain dbp3, active compounds read low 1.03 | locus YGL086W, strain mad1, active compounds read low 1.03 | locus YGL167C, strain pmr1, active compounds read low 0.977 | locus YGL173C, strain kem1, active compounds read low 0.976 | locus YGL227W, strain vid30, active compounds read low 0.99 | locus YGL240W, strain doc1, active compounds read low 0.896 | locus YGL248W, strain PDE1, active compounds read low 0.97 | locus YGL253W, strain hxk2, active compounds read low 0.922 | locus YGR078C, strain PAC10, active compounds read low 0.91 | locus YGR135W, strain pre9, active compounds read low 1.01 | locus YGR252W, strain gcn5, active compounds read low 0.77 | locus YHR013C, strain ard1, active compounds read low 0.966 | locus YHR027C, strain rpn1, active compounds read low 1.02 | locus YHR079C, strain IRE1 (second series), active compounds read low 1.03 | locus YHR094C, strain hxt1, active compounds read low 1.03 | locus YHR129C, strain ARP1, active compounds read low 1 | locus YHR142W, strain chs7, active compounds read low 0.919 | locus YHR200W, strain rpn10, active compounds read low 1.01 | locus YIL066C, strain RNR3, active compounds read low 0.887 | locus YIL073C, strain SPO22, active compounds read low 0.99 | locus YIL125W, strain kgd1, active compounds read low 1.03 | locus YIR030C, strain dcg1, active compounds read low 1.04 | locus YJL092W, strain hpr5, active compounds read low 1 | locus YJL095W, strain BCK1 (second series), active compounds read low 1 | [1] 0.904 | locus YJL115W, strain asf1, active compounds read low 0.985 | locus YJL129C, strain trk1, active compounds read low 0.949 | locus YJL134W, strain LCB3, active compounds read low 1.04 | locus YJL154C, strain vps35, active compounds read low 1.01 | locus YJL164C, strain tpk1, active compounds read low 0.983 | locus YJL166W, strain qcr8, active compounds read low 0.917 | locus YJL168C, strain set2, active compounds read low 1.03 | locus YJL187C, strain SWE1 (second series), active compounds read low 0.958 | locus YJL187C, strain SWE1, active compounds read low 0.999 | locus YKL068W, active compounds read low 1.02 | locus YKL085W, strain MDH1 (second series), active compounds read low 1.05 | locus YKL085W, strain MDH1, active compounds read low 1.05 | locus YKL160W, strain elf1, active compounds read low 0.972 | locus YKL190W, strain CNB1, active compounds read low 1.03 | locus YKR001C, strain vps1, active compounds read low 1.01 | locus YKR026C, strain gcn3, active compounds read low 0.996 | locus YKR091W, strain srl3, active compounds read low 0.995 | locus YLL001W, strain dnm1, active compounds read low 1 | locus YLL026W, active compounds read low 0.997 | locus YLL041C, strain sdh2, active compounds read low 0.992 | locus YLR027C, strain aat2, active compounds read low 0.973 | locus YLR039C, strain RIC1, active compounds read low 1.06 | locus YLR058C, strain SHM2, active compounds read low 0.987 | locus YLR102C, strain apc9, active compounds read low 1.03 | locus YLR221C, strain rsa3, active compounds read low 0.936 | locus YLR258W, strain gsy2, active compounds read low 0.983 | locus YLR262C, strain YPT6 (second series), active compounds read low 0.979 | locus YLR262C, strain YPT6, active compounds read low 1.06 | locus YLR268W, strain sec22, active compounds read low 0.94 | locus YLR342W, strain FKS1, active compounds read low 0.923 | locus YLR357W, strain rsc2, active compounds read low 0.947 | locus YLR370C, strain arc18, active compounds read low 0.988 | locus YLR371W, strain rom2, active compounds read low 1.03 | locus YLR384C, strain iki3, active compounds read low 0.991 | locus YML016C, strain PPZ1, active compounds read low 1.03 | locus YML032C, strain rad52, active compounds read low 0.956 | locus YML120C, strain ndi1, active compounds read low 0.995 | locus YML124C, strain tub3, active compounds read low 1.04 | locus YMR058W, strain fet3, active compounds read low 0.978 | locus YMR078C, strain ctf18, active compounds read low 1.02 | locus YMR125W, strain sto1, active compounds read low 1.01 | locus YMR129W, active compounds read low 0.996 | locus YMR205C, strain PFK2, active compounds read low 0.95 | locus YMR223W, strain ubp8, active compounds read low 0.987 | locus YMR231W, strain pep5, active compounds read low 0.949 | locus YMR307W, strain GAS1, active compounds read low 0.775 | locus YNL067W, strain RPL9B, active compounds read low 0.999 | locus YNL153C, strain GIM3, active compounds read low 0.97 | locus YNL209W, strain ssb2, active compounds read low 0.995 | locus YNL248C, strain rpa49, active compounds read low 0.973 | locus YNL250W, strain rad50, active compounds read low 1.04 | locus YNL271C, strain bni1, active compounds read low 1.02 | locus YNL298W, strain CLA4, active compounds read low 0.973 | locus YNL307C, strain MCK1, active compounds read low 0.942 | locus YNL322C, strain KRE1 (second series), active compounds read low 0.975 | locus YNL322C, strain KRE1, active compounds read low 1.04 | locus YNR049C, strain mso1, active compounds read low 0.982 | locus YNR052C, strain pop2, active compounds read low 1.01 | locus YOL006C, strain TOP1, active compounds read low 0.88 | locus YOL012C, strain htz1 0.776 | locus YOL147C, strain pex11, active compounds read low 0.999 | locus YOR001W, strain rrp6, active compounds read low 0.97 | locus YOR061W, strain CKA2, active compounds read low 1.01 | locus YOR069W, strain VPS5, active compounds read low 1.03 | locus YOR070C, strain gyp1, active compounds read low 0.997 | locus YOR080W, strain dia2, active compounds read low 0.979 | locus YOR083W, strain WHI5, active compounds read low 0.972 | locus YOR106W, strain vam3, active compounds read low 0.961 | locus YOR136W, strain idh2, active compounds read low 1.01 | locus YOR144C, strain elg1, active compounds read low 1.01 | locus YOR265W, strain rbl2, active compounds read low 0.991 | locus YOR270C, strain vph1, active compounds read low 0.821 | locus YOR290C, strain snf2, active compounds read low 0.942 | locus YOR316C, strain cot1, active compounds read low 1.03 | locus YPL051W, strain arl3, active compounds read low 0.94 | locus YPL078C, strain atp4, active compounds read low 1 | locus YPL106C, strain sse1, active compounds read low 1.08 | locus YPL240C, strain hsp82, active compounds read low 0.991 | locus YPR119W, strain clb2, active compounds read low 1.04 | locus YPR141C, strain kar3, active compounds read low 1.04 | locus YPR163C, strain tif3, active compounds read low 0.965 | locus YPR167C, strain met16, active compounds read low 1.03 | strain wtn01, active compounds read low 0.956
active: locus YLR320W, strain mms22, active compounds read low 0.877 | locus YLR418C, strain cdc73, active compounds read low 0.79 | locus YNL071W, strain lat1, active compounds read low 0.906 | locus YNL233W, strain BNI4, active compounds read low 0.867 | locus YOR184W, strain ser1, active compounds read low 0.868
